This is a sample that favours compounds with a hit; in the whole collection about 21% have one here.
Shiga toxin inh: blocks Shiga toxin action in Vero cells; Vero cells, Shiga toxin protein synthesis inhibition reporter; inhibition, % at 38.7 µM; 290,000 compounds, 9.2% hits; AID 2315; in the data active = inhibition mostly above about 28%, no sharp cut-off; inactive = mostly below about 43%
Pf growth 96h: inhibits malaria parasite growth, 96 h; Potency, µM (doses to about 28.7 µM), actives largely listed as inhibitors; P. falciparum luciferase reporter growth, 96 h; 320,000 compounds, 6.9% hits; AID 504834; active = well fitted inhibition curve with a large enough effect; inconclusive = small, poorly fitted or top-dose-only effect, or another doubt; inactive = no such curve, though single readings can be large or run the other way
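Luminescence readout: decreased luciferase signal marks inhibited growth of reporter-expressing P. falciparum in infected red cells (2% hematocrit, 0.05% parasitemia final), exposed to compound two generations (96 h, 37 C, 5% CO2).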
NS1 inh: blocks influenza NS1 protein function. Potency, µM (doses to about 46.1 µM). AID 2326. 270,000 compounds, 0.4% hits; also: actives are rising curves; nearly all actives have a fitted effect of over 50% in size
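OD600 was taken as the measure of yeast growth restored by compound in an NS1-expressing S. cerevisiae strain. Cells had been washed out of glucose medium and diluted 1:100 into galactose -URA medium, pH 6.0.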
SARS PLpro yeast: inhibitors of SARS-CoV papain-like protease in yeast; S. cerevisiae expressing SARS-CoV PLpro, growth rescue; Potency, µM (highest dose often 32.9 µM), hits mostly activators; 330,000 compounds, 0.19% hits; AID 485353; also: nearly all actives have a fitted effect of over 55% in size
Cycloheximide cs: affects cycloheximide protein synthesis inhibition readout, counter-screen; cell reporter, cycloheximide protein synthesis inhibition counterscreen; max response, %; 300,000 compounds, 12% hits; in the data active = max response mostly above about 13%, no sharp cut-off; inactive = mostly below about 14%; also: read at 38.3 µM for the half of the compounds with a filed dose
Pf growth 48h: inhibits P. falciparum growth in the first generation, 48 h; 310,000 compounds, 5.9% hits; P. falciparum luciferase growth in erythrocytes, 48 h; Potency, µM (highest dose often 28.7 µM), actives largely listed as inhibitors; active = well fitted inhibition curve with a large enough effect; inconclusive = small, poorly fitted or top-dose-only effect, or another doubt; inactive = no such curve, though single readings can be large or run the other way
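Compounds are pin-transferred into medium, infected erythrocytes (2% hematocrit, 0.1% parasitemia final) are added, and plates sit one parasite generation at 37 C in 5% CO2. Detection reagent is then added and luminescence measured.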
Numbers stand for hits; [ ] = remark or other dose. Unless noted, calls follow the shape of the full dose curve.

How did CCCCNC(=O)Nc1nc2ccc(CC)cc2s1 do in these assays?
Shiga toxin inh: 73; Pf growth 96h: inactive; SARS PLpro yeast: inactive; Cycloheximide cs: 34; Pf growth 48h: inactive

What do the screens show for `N#Cc1ccc(COC(=O)c2cnc3ccccc3n2)cc1`?
Shiga toxin inh: inactive; Pf growth 96h: inactive; NS1 inh: inactive; SARS PLpro yeast: inactive; Cycloheximide cs: inactive; Pf growth 48h: inactive

How did C=CCOc1c(Br)cc(CNc2ccc(NC(=O)C(C)C)c(OC)c2)cc1OC do in these assays?
Shiga toxin inh: inactive; Pf growth 96h: 8.28µM; NS1 inh: inactive; SARS PLpro yeast: inactive; Cycloheximide cs: inactive; Pf growth 48h: inconclusive

How did Fc1cccc(-c2cc3nc4c(c(N5CCOCC5)n3n2)CCCC4)c1 do in these assays?
Shiga toxin inh: 48; Pf growth 96h: inconclusive; NS1 inh: inactive; SARS PLpro yeast: inactive; Cycloheximide cs: 52; Pf growth 48h: 8.3µM

Results for CCN1CCC(NC(=O)Nc2ccc(F)cc2F)CC1 ?
Shiga toxin inh: inactive; Pf growth 96h: inactive; NS1 inh: inactive; SARS PLpro yeast: inactive; Cycloheximide cs: inactive; Pf growth 48h: inactive

What do the screens show for `S=c1[nH]nc(-c2ccc(Cl)cc2)n1CCCN1CCOCC1`?
Shiga toxin inh: inactive; Pf growth 96h: inactive; SARS PLpro yeast: inactive; Cycloheximide cs: inactive; Pf growth 48h: inactive

Results for COc1ccc(/C=C/C(=O)N2CCCc3ccccc32)cc1 ?
Shiga toxin inh: 74.1; Pf growth 96h: inactive; NS1 inh: inactive; SARS PLpro yeast: inactive; Cycloheximide cs: 51.7; Pf growth 48h: inactive

Results for CC1=CC(C)(C)N(S(=O)(=O)c2ccc(C)cc2)c2ccc(C)cc21 ?
Shiga toxin inh: inactive; Pf growth 96h: 10.4µM; NS1 inh: inactive; SARS PLpro yeast: inactive; Cycloheximide cs: inactive

Results for COc1ccc(-c2oc3cc(OC)c(O)c(OC)c3c(=O)c2OC)cc1O ?
Shiga toxin inh: inactive; Pf growth 96h: 10.4µM; NS1 inh: inactive; SARS PLpro yeast: inactive; Cycloheximide cs: inactive; Pf growth 48h: inconclusive

What do the screens show for `COc1ccc(NC(=O)[C@H](C)NC(=O)C2CCN(S(=O)(=O)c3ccc(OC)cc3)CC2)cc1`?
Shiga toxin inh: inactive; Pf growth 96h: inactive; NS1 inh: inactive; SARS PLpro yeast: inactive; Cycloheximide cs: inactive; Pf growth 48h: inactive

What do the screens show for `CCOc1ccccc1NC(=O)CN(c1ccc(OC)cc1OC)S(=O)(=O)c1ccccc1[N+](=O)[O-]`?
Shiga toxin inh: inactive; Pf growth 96h: inactive[1.15 µM]; NS1 inh: inactive; SARS PLpro yeast: inactive; Cycloheximide cs: inactive; Pf growth 48h: inconclusive

How did Cc1cccc(NC(=O)Nc2ccc3c(c2)N(C)C(=O)CS3)n1 do in these assays?
Shiga toxin inh: inactive; Pf growth 96h: 10µM; NS1 inh: inactive; SARS PLpro yeast: inactive; Cycloheximide cs: inactive

How did S=C(Nc1cccc2ccccc12)N1CCN(c2ncccn2)CC1 do in these assays?
Shiga toxin inh: inactive; Pf growth 96h: inconclusive; NS1 inh: inactive; SARS PLpro yeast: inactive; Cycloheximide cs: 24.3; Pf growth 48h: inactive

How did COc1ccccc1OCC(=O)Nc1cc(C)ccc1NC(=O)c1ccco1 do in these assays?
Shiga toxin inh: inactive; Pf growth 96h: 10.4µM; NS1 inh: inactive; SARS PLpro yeast: inactive; Cycloheximide cs: inactive; Pf growth 48h: inconclusive

How did CC1CCc2c(sc(NC(=O)c3cccn3C)c2C(N)=O)C1 (stereo not given) do in these assays?
SARS PLpro yeast: inactive

What do the screens show for `COC(=O)c1ccc(C(C(=O)NC2CCCCC2)N(CCc2ccccc2)C(=O)Cc2cccs2)cc1` (stereo not given)?
Shiga toxin inh: inactive; Pf growth 96h: inconclusive; NS1 inh: inactive; SARS PLpro yeast: inactive; Cycloheximide cs: inactive; Pf growth 48h: inactive

What do the screens show for `COc1cc(/C=C2\SC(=O)NC2=O)ccc1OCC(=O)N1CCOCC1`?
SARS PLpro yeast: inactive

Results for CC1CC1C(=O)N(C)CC(=O)Nc1cccc(F)c1 (stereo not given) ?
Pf growth 96h: inactive; SARS PLpro yeast: inactive; Pf growth 48h: inconclusive

Results for COc1ccc(-c2cc(C(=O)Nc3c(C)n(C)n(-c4ccccc4)c3=O)c3ccccc3n2)cc1 ?
Shiga toxin inh: inactive; Pf growth 96h: inactive; NS1 inh: inactive; SARS PLpro yeast: inactive; Cycloheximide cs: inactive; Pf growth 48h: inconclusive

What do the screens show for `Cn1c(=O)c2c(nc(CN3CCN(c4ccccc4)CC3)n2Cc2ccccc2Cl)n(C)c1=O`?
Shiga toxin inh: inactive; Pf growth 96h: inconclusive; NS1 inh: inconclusive; SARS PLpro yeast: inactive; Cycloheximide cs: inactive; Pf growth 48h: 6.57µM

Source: PubChem (National Center for Advancing Translational Sciences (NCATS))
